Sampled rows, rich in hits. Any-hit rate of the full collection: about 1.8%.
TSHR antag = antagonists of human thyroid stimulating hormone receptor; P16473; TSHR-expressing cells, TSH-stimulated cAMP HTRF, 2 h; active compounds read low; activity change, negative = inhibition, % at 11.5 µM; 330,000 compounds, 0.2% hits; AID 504810;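 active = activity change below a set negative limit, meaning inhibition stronger than a set level, cut at about -70% in these data; inconclusive = activity change between two set negative limits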
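Freshly harvested TSHR cells receive pin-tooled compound, then EC80 TSH at 4nM final. After 2 hours at 37 deg C, antibody in lysis buffer and cAMP-d2 are added; 30 minutes at ambient temperature precede the HTRF read.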
GLP-1R inv ag = inverse agonists of human GLP-1 receptor | P43220 | HEK293 GLP-1R CRE-luciferase, luminescence, 24 h; GLP-1R form is constitutively active | Potency, µM (top dose mostly 38.3 µM), usual class: inhibitors | 410,000 compounds, 1.6% hits | AID 624417; note: nearly all actives have a fitted effect of over 55% in size
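Inverse agonism was detected as reduced cAMP-driven luciferase luminescence after 24 h compound treatment. The cells were HEK293 clones expressing constitutively active human GLP-1R with the reporter. Reporter-only and GPR119 cell lines served as counterscreen controls.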
PTHR1 agonist = agonists of human PTHR1 parathyroid hormone receptor | HEK293 GP2 PTHR1 cells, GloSensor cAMP luminescence, 1 h | Potency, µM (top dose mostly 115 µM), most hits filed as activators | 410,000 compounds, 0.075% hits | AID 743266; note: nearly all actives have a fitted effect of over 55% in size
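HEK-293-derived GP2 cells expressing PTHR1 and a GloSensor cAMP reporter, 3,000/well, plated overnight, given luciferin plus IBMX (each 0.5 mM as added) for 1 h at 37 °C, then compound for 1 h at 37 °C. Luminescence was read after 15 min at room temperature.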
HEK293 tox = cytotoxic in the GLP-1 receptor inverse agonist counter-screen; HEK293 cAMP-luciferase reporter cells, luminescence, 24 h; Potency, µM (titrated, usually from 38.3 µM), actives largely listed as inhibitors; 410,000 compounds, 0.13% hits;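 note: loss of luciferase light is scored as toxicity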
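Quantitative HTS format, 1536 wells, 200 cells/uL seeded. Compounds: 23 nL, 24 h, 37 °C. Detection: luciferase reagent, luminescence at 12 min RT; decreased signal taken as cytotoxic.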
GLP1R ag = GLP-1 receptor (human) agonism. HEK293 GLP-1R CRE-luciferase, luminescence, 4-6 h; cells express a hypersensitive GLP-1R form. Potency, µM (top dose mostly 45.6 µM), hits mostly activators. 380,000 compounds, 0.007% hits
Large screens that a line does not name were inactive. Unless noted, calls come from the whole dose curve; as a rule, active = well fitted curve in the direction sought with a large enough effect; inconclusive = small, poorly fitted or top-dose-only effect, or another doubt; inactive = no such curve, though single readings can be large; an effect the other way counts as inactive or inconclusive.

Fc1ccc(C2=CCN(C(c3ccc(Cl)cc3)c3nnnn3Cc3ccccc3)CC2)cc1 (centres undefined)	GLP-1R inv ag 5.6µM
O=C(Cn1c(=O)nc(-c2ccccc2)c2cc(Cl)ccc21)NCc1ccccc1	none (no result: TSHR antag, GLP1R ag)
O=C(Nc1ccc(Br)cc1)c1ccc(Cl)c(S(=O)(=O)N2CCCCCC2)c1	none (no result: TSHR antag, GLP1R ag)
COc1cc(C2NCc3ccccc3-n3cccc32)ccc1O (centres undefined)	GLP-1R inv ag 10µM
CCC1C=CC=CC[C@H](C)[C@@H](O)[C@](C)(O)C(=O)[C@@H](C)[C@H](O)[C@@H](C)C(=O)[C@H](C)[C@@H](O)[C@H](C)C=CC(=O)OC2[C@@H](C)C(CC1)OC1(CC[C@@H](C)C(C[C@H](C)O)O1)[C@@H]2C (some centres undefined)	TSHR antag -80 (no result: GLP-1R inv ag, PTHR1 agonist, HEK293 tox, GLP1R ag)
O=c1[nH]c2ccccc2n1C1CCN(Cc2ccc(-c3nc4ccc(F)cc4nc3-c3ccccc3)cc2)CC1	GLP-1R inv ag 4.5µM, HEK293 tox inconclusive (no result: TSHR antag)
C=CC[C@@H](Cc1ccc(F)cc1)C(=O)OC[C@@H]1CCCN1C(=O)[C@@H](CC=C)CC(=O)N[C@H](CO)Cc1ccccc1	GLP-1R inv ag inconclusive
CCOc1ccc(-c2cc(C)[n+](CCc3ccc(OC)c(OC)c3)c(-c3ccc(OCC)cc3)c2)cc1	GLP-1R inv ag 6.3µM, HEK293 tox inconclusive
COC(=O)C1=C(c2ccc(OC(F)(F)F)cc2)C[C@@H]2CC[C@H]1N2C(=O)NCc1cccc2ccccc12	GLP-1R inv ag 7.9µM
COc1ccc(CNCCC(c2ccc(F)cc2)c2ccc(OC(C)C)cc2)cc1OC (centres undefined)	GLP-1R inv ag 4µM, HEK293 tox inconclusive
Cc1ccc(Cn2nnnc2CN2CCC(n3nnc4cc(C(F)(F)F)ccc43)CC2)cc1	GLP-1R inv ag 10µM
CC1(O)CCC2C3CCC4=CC(=O)CCC4(C)C3(F)C(O)CC21C (centres undefined)	none (no result: TSHR antag, GLP-1R inv ag, PTHR1 agonist, HEK293 tox)
CCc1ccc(NC(=O)c2cnc3sc(N4CCCC4)nn3c2=O)cc1	none (no result: TSHR antag, GLP1R ag)
COc1ccc(CCNC(=O)c2c(N)n(CCN3CCOCC3)c3nc4ccccc4nc23)cc1OC	GLP-1R inv ag 10µM
CCCCCn1c(N)c(C(=O)NCCN2CCOCC2)c2nc3ccccc3nc21	GLP-1R inv ag inconclusive
CCc1ccc(NC(=O)c2ccc(F)c(S(=O)(=O)N3CCC4(CC3)OCCO4)c2)cc1	GLP-1R inv ag inconclusive (no result: TSHR antag, GLP1R ag)
CCN(CC)C(=O)[C@@H]1C=C2c3cccc4[nH]cc(c34)C[C@H]2N(C)C1	none (no result: TSHR antag, GLP-1R inv ag, PTHR1 agonist, HEK293 tox)
CCOc1cc2c(cc1OCC)-n1cccc1C(c1ccc(OC)c(O)c1)NC2 (centres undefined)	GLP-1R inv ag inconclusive
CCOc1cccc(CNCCc2c(C)[nH]c3ccc(OC(F)(F)F)cc23)c1O	GLP-1R inv ag 5µM, HEK293 tox inconclusive
COc1ccc(S(=O)(=O)N2CCN(C(=O)c3ccc(COc4ccccc4)o3)CC2)cc1	GLP-1R inv ag inconclusive (no result: TSHR antag)
O=C(NCC1CCCO1)c1cccc2c1C(=O)c1ccc(N3CCC(Cc4ccccc4)CC3)cc1S2(=O)=O (centres undefined)	GLP-1R inv ag inconclusive
Cc1[nH]c2ccc(OC(F)(F)F)cc2c1CCNCc1ccc(Cl)cc1	GLP-1R inv ag 4µM, HEK293 tox inconclusive
C[C@@H]1CCCCO[C@H](CN(C)Cc2ccccc2)[C@@H](C)CN([C@H](C)CO)C(=O)c2cc(NC(=O)c3ccccc3)ccc2O1	GLP-1R inv ag inconclusive (no result: TSHR antag)
CC1Cc2ccccc2N1C(=O)COC(=O)c1ccc(Cl)nc1 (centres undefined)	none
CCCCCc1cc(O)c2c(c1)OC(C)(C)c1ccc(C)cc1-2	none (no result: TSHR antag, GLP-1R inv ag, PTHR1 agonist, HEK293 tox)
COC(=O)C1=C(c2ccc(OC(F)(F)F)cc2)C[C@@H]2CC[C@H]1N2C(=O)NC1CCCCC1	GLP-1R inv ag 13µM
COC(=O)C1=C(c2ccc(OCc3ccccc3)cc2)C[C@@H]2CC[C@H]1N2C(=O)NC1CCN(Cc2ccccc2)CC1	GLP-1R inv ag 7.9µM, HEK293 tox inconclusive
C[C@@H]1CN([C@H](C)CO)C(=O)c2cc(NC(=O)Nc3ccc(C(F)(F)F)cc3)ccc2O[C@H]1CN(C)C(=O)Nc1ccc(F)cc1	GLP-1R inv ag inconclusive, HEK293 tox inconclusive (no result: TSHR antag)
CCn1ccnc1CN1CCCC(C(=O)c2ccc(SC)cc2)C1 (centres undefined)	GLP-1R inv ag inconclusive, HEK293 tox 13µM
O=C(c1ccccc1Cl)N1CCC(c2nc3ccccc3s2)CC1	none (no result: TSHR antag, GLP1R ag)

Compound activity: PubChem BioAssay, National Center for Advancing Translational Sciences (NCATS)
